PubChem BioAssay (EPA / NIEHS)
Records with an inconclusive call do not appear. Activity calls are given as the source filed them. How the source made its calls, unless noted: active means hit-call score of the fitted dose curve at least 0.9, where 1 is the maximum; inactive means score below 0.9.

Assay: CCTE_Padilla_ZF_144hpf_TERATOSCORE: (Legacy) CCTE's 144 Hour Post-fertilization zebrafish Assay Teratoscore, Padilla Lab (AID 2283679);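 on AC50: zebrafish embryos with chorions exposed by immersion from 6-8 hpf to 5 dpf with daily renewal; teratogenicity score from eye scoring of death hatching and malformations at 144 hpf; higher score means more developmental defects relative to DMSO baseline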
How it was run: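 Larvae scored by eye at 144 hpf for death, hatching and malformations after a day in clean Hanks'. Before that, daily-renewed exposure at 80 uM (0.4% DMSO, 26C) from roughly 6-8 hpf through 5 dpf, 4 embryos per chemical.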

Row | Compound | AC50 | outcome
1 | CCCC(CCC)C(=O)O | 78.7 µM (active) | –
2 | CC(C)c1nnc2ccc(-c3ocnc3-c3cc(F)ccc3F)cn12 | 61.9 µM (active) | –
3 | CCCc1ccccc1 | – | inactive
4 | O=C1CN(N=Cc2ccc([N+](=O)[O-])o2)C(=O)N1 | – | inactive
5 | CCc1ccc(O)c(C(C)(C)C)c1 | 25.1 µM (active) | –
6 | CCCCCCCCCCCCCCCCOS(=O)(=O)O | 7.7 µM (active) | –
7 | C=CCc1cc(S(=O)(=O)c2ccc(O)c(CC=C)c2)ccc1O | 60 µM (active) | –
8 | COc1cc(C(C)C)c2c(c1)S(=O)(=O)N(COc1cc(=O)n3cccc(OCCN4CCCCC4)c3n1)C2=O | 15.5 µM (active) | –
9 | OCc1ccccc1 | – | inactive
10 | Cn1cc[nH]c1=S | – | inactive
11 | NC(=O)N(O)[C@@H]1COc2cc(OCc3ccccc3)ccc21 | – | inactive
12 | C[C@@H](Oc1ccc(CNC(=O)c2cccnc2Oc2ccc3c(c2)OCO3)c(F)c1)C(=O)O | – | inactive
13 | CCCCCCCC1CCC(=O)O1 (configuration not stated) | 8.03 µM (active) | –

Assay: STM_H9_OrnithineISnorm_perc: Stemina devTOX quickPredict H9 human embryonic stem cell (hESC)-based Assay for Ornithine (ORN) Metabolite Biomarker, Normalized (AID 2283712);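 further: ornithine released into spent medium during last day measured by mass spectrometry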
How it was run: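 Ornithine in spent medium from the last 24 h of a 72 h exposure, deproteinised and quantified by UPLC-HRMS against an isotope-labelled internal standard, expressed relative to 0.1% DMSO. Pluripotent H9 cells; compound refreshed every 24 h.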

Row | Compound | AC50 | outcome
14 | CCCC(CCC)C(=O)O | 334 µM (active) | –
15 | CCCCN1C(=O)[C@@H]([C@H](O)C2CCCCC2)NC(=O)C12CCN(Cc1ccc(Oc3ccc(C(=O)O)cc3)cc1)CC2 | – | inactive
16 | O=C1CN(N=Cc2ccc([N+](=O)[O-])o2)C(=O)N1 | 7.42 µM (active) | –
17 | Cn1c(=O)c2[nH]cnc2n(C)c1=O | – | inactive
18 | NC(=O)NN=Cc1ccc([N+](=O)[O-])o1 | – | inactive
19 | Cn1cc[nH]c1=S | – | inactive
20 | C[C@]12C=CC(=O)C=C1CC[C@H]1[C@@H]3C[C@@H](O)[C@](O)(C(=O)CO)[C@@]3(C)C[C@H](O)[C@@]12F | – | inactive
21 | Cc1nc(-c2ccccn2)ncc1C(=O)Nn1cc(C)c2cc(F)ccc21 | – | inactive
22 | COS(C)(=O)=O | 71.4 µM (active) | –

Assay: STM_H9_CystineISnorm_perc: Stemina devTOX quickPredict H9 human embryonic stem cell (hESC)-based Assay for Cystine (CYSS) Metabolite Biomarker, Normalized (AID 2283713)
How it was run: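 Cystine in spent media from the last 24 h of a 72 h H9 hESC exposure (daily re-dosing), measured by UPLC-HRMS. Values normalized to isotopic internal standard, then to 0.1% DMSO; viability via CellTiter-Fluor.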

Row | Compound | AC50 | outcome
23 | CCCC(CCC)C(=O)O | 242 µM (active) | –
24 | CCCCN1C(=O)[C@@H]([C@H](O)C2CCCCC2)NC(=O)C12CCN(Cc1ccc(Oc3ccc(C(=O)O)cc3)cc1)CC2 | 2.26 µM (active) | –
25 | O=C1CN(N=Cc2ccc([N+](=O)[O-])o2)C(=O)N1 | 5.91 µM (active) | –
26 | Cn1c(=O)c2[nH]cnc2n(C)c1=O | – | inactive
27 | NC(=O)NN=Cc1ccc([N+](=O)[O-])o1 | – | inactive
28 | Cn1cc[nH]c1=S | 37.7 µM (active) | –
29 | C[C@]12C=CC(=O)C=C1CC[C@H]1[C@@H]3C[C@@H](O)[C@](O)(C(=O)CO)[C@@]3(C)C[C@H](O)[C@@]12F | – | inactive
30 | Cc1nc(-c2ccccn2)ncc1C(=O)Nn1cc(C)c2cc(F)ccc21 | – | inactive
31 | COS(C)(=O)=O | 62.6 µM (active) | –

Assay: STM_H9_OrnCyssISnorm_ratio: Stemina devTOX quickPredict H9 human embryonic stem cell (hESC)-based Assay for Ornithine (ORN):Cystine (CYSS) Ratio (AID 2283714; active means hit-call score of the fitted dose curve at least 0.9, where 1 is the maximum)
How it was run: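 H9 hESC, 72h, q24h re-dose; last-day media → acetonitrile deproteinization → UPLC-HRMS. ORN:CYSS ratio from isotope-normalized EIC areas, vs 0.1% DMSO; MTX references on each plate.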

Row | Compound | AC50 | outcome
32 | CCCC(CCC)C(=O)O | 293 µM (active) | –
33 | CCCCN1C(=O)[C@@H]([C@H](O)C2CCCCC2)NC(=O)C12CCN(Cc1ccc(Oc3ccc(C(=O)O)cc3)cc1)CC2 | 2.14 µM (active) | –
34 | O=C1CN(N=Cc2ccc([N+](=O)[O-])o2)C(=O)N1 | 6.21 µM (active) | –
35 | NC(=O)NN=Cc1ccc([N+](=O)[O-])o1 | 2.42 µM (active) | –
36 | Cc1nc(-c2ccccn2)ncc1C(=O)Nn1cc(C)c2cc(F)ccc21 | – | inactive
37 | COS(C)(=O)=O | 65.5 µM (active) | –

Assay: CEETOX_H295R_MTT_cell_viability: Viability Assessment in the CeeTox HT-H295R MTT Assay (AID 2283718);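 on AC50: curve fitted both ways so AC50 may mark viability loss or gain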
How it was run: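 H295R cells prestimulated 48 h with 10 uM forskolin, then exposed 48 h to test chemical (0.1% DMSO final). Viability by MTT (0.5 mg/ml, 4 h, 37 C), absorbance 570/650 nm; percent change versus DMSO, bidirectional fit.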

Row | Compound | outcome | AC50
38 | CC(C)c1nnc2ccc(-c3ocnc3-c3cc(F)ccc3F)cn12 | inactive | –
39 | c1ccc2cc3ccccc3cc2c1 | inactive | –
40 | CCCOc1ccc(S(=O)(=O)N2CCN(CC)CC2)cc1-c1nc2c(CC)n(Cc3ccccn3)nc2c(=O)[nH]1 | inactive | –
41 | C=CCc1cc(S(=O)(=O)c2ccc(O)c(CC=C)c2)ccc1O | inactive | –
42 | C[C@@H](Oc1ccc(CNC(=O)c2cccnc2Oc2ccc3c(c2)OCO3)c(F)c1)C(=O)O | inactive | –
43 | C[C@]12C=CC(=O)C=C1CC[C@H]1[C@@H]3C[C@@H](O)[C@](O)(C(=O)CO)[C@@]3(C)C[C@H](O)[C@@]12F | inactive | –
44 | Cc1nc(-c2ccccn2)ncc1C(=O)Nn1cc(C)c2cc(F)ccc21 | – | 75.8 µM (active)
45 | CCn1nc(C)c2c1C(=O)NCC(c1ccc(O)cc1)=N2 | inactive | –

Assay: Tanguay_ZF_120hpf_ActivityScore_legacy: (Legacy) Oregon State University Tanguay Lab 120 Hour Post-fertilization zebrafish Assay Score for Activity (AID 2283742; active means hit-call score of the fitted dose curve at least 0.9, where 1 is the maximum;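 on AC50: dechorionated Tropical 5D wild-type zebrafish embryos held singly per well; static exposure from 6 hpf until 120 hpf at 28 °C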)
How it was run: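 In this whole-embryo screen, dechorionated zebrafish were exposed from 6 hpf until 120 hpf at 28C under a 0.64% DMSO vehicle. Developmental malformations and death were recorded by brightfield microscopy as binary endpoints.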

Row | Compound | outcome | AC50
46 | CCCC(CCC)C(=O)O | inactive | –
47 | CC(C)c1nnc2ccc(-c3ocnc3-c3cc(F)ccc3F)cn12 | inactive | –
48 | Cc1ccc(S(=O)(=O)NC(=O)NN2CCCCCC2)cc1 | inactive | –
49 | OC[C@H]1O[C@@H]2O[C@H]3[C@H](O)[C@@H](O)[C@@H](O[C@H]4[C@H](O)[C@@H](O)[C@@H](O[C@H]5[C@H](O)[C@@H](O)[C@@H](O[C@H]6[C@H](O)[C@@H](O)[C@@H](O[C@H]7[C@H](O)[C@@H](O)[C@@H](O[C@H]1[C@H](O)[C@H]2O)O[C@@H]7CO)O[C@@H]6CO)O[C@@H]5CO)O[C@@H]4CO)O[C@@H]3CO | inactive | –
50 | CCCCN1C(=O)[C@@H]([C@H](O)C2CCCCC2)NC(=O)C12CCN(Cc1ccc(Oc3ccc(C(=O)O)cc3)cc1)CC2 | inactive | –
51 | c1ccc2cc3ccccc3cc2c1 | inactive | –
52 | CCCc1ccccc1 | inactive | –
53 | O=C1CN(N=Cc2ccc([N+](=O)[O-])o2)C(=O)N1 | inactive | –
54 | CCc1ccc(O)c(C(C)(C)C)c1 | inactive | –
55 | CCCOc1ccc(S(=O)(=O)N2CCN(CC)CC2)cc1-c1nc2c(CC)n(Cc3ccccn3)nc2c(=O)[nH]1 | inactive | –
56 | Cn1c(=O)c2[nH]cnc2n(C)c1=O | inactive | –
57 | CCCCCCCC/C=C\CCCCCCCC(=O)OC[C@@H](O)[C@H]1OC[C@H](O)[C@H]1O | inactive | –
58 | CCCCCCCCCCCCCCCCOS(=O)(=O)O | inactive | –
59 | NC(=O)NN=Cc1ccc([N+](=O)[O-])o1 | inactive | –
60 | C=CCc1cc(S(=O)(=O)c2ccc(O)c(CC=C)c2)ccc1O | inactive | –
61 | c1ccc2ncccc2c1 | inactive | –

Row | Compound | outcome | AC50
62 | COc1cc(C(C)C)c2c(c1)S(=O)(=O)N(COc1cc(=O)n3cccc(OCCN4CCCCC4)c3n1)C2=O | – | 7.72 µM (active)
63 | OCc1ccccc1 | inactive | –
64 | NNC(=O)c1ccncc1 | inactive | –
65 | O=C(O)c1cccc(C(=O)O)c1 | inactive | –
66 | COCc1nnc(-c2ccc[n+]([O-])c2)n1-c1c(Cl)c(Cl)cc2[nH]c(=O)c(=O)[nH]c12 | inactive | –
67 | NC(=O)N(O)[C@@H]1COc2cc(OCc3ccccc3)ccc21 | inactive | –
68 | C[C@@H](Oc1ccc(CNC(=O)c2cccnc2Oc2ccc3c(c2)OCO3)c(F)c1)C(=O)O | inactive | –
69 | C[C@]12C=CC(=O)C=C1CC[C@H]1[C@@H]3C[C@@H](O)[C@](O)(C(=O)CO)[C@@]3(C)C[C@H](O)[C@@]12F | – | 0.00064 µM (active)
70 | Cc1nc(-c2ccccn2)ncc1C(=O)Nn1cc(C)c2cc(F)ccc21 | inactive | –
71 | COS(C)(=O)=O | inactive | –
72 | OC(CCl)CCl | inactive | –
73 | O=C(NO)C1(NS(=O)(=O)c2ccc(Oc3ccc(F)cc3)cc2)CCOCC1 | inactive | –
74 | OC[C@H]1O[C@@](CO)(O[C@H]2O[C@H](CO)[C@@H](O)[C@H](O)[C@H]2O)[C@@H](O)[C@@H]1O | inactive | –
75 | NC(N)=O | inactive | –
76 | CCn1nc(C)c2c1C(=O)NCC(c1ccc(O)cc1)=N2 | inactive | –
77 | CCCCCCCC1CCC(=O)O1 (configuration not stated) | – | 43.7 µM (active)
